Reference: the supplement of paper PMC9694430

The compounds below were run on LOC_OS01G60700-cb002 (assay: thermal shift delta Tm vs DMSO control; higher = stronger stabilization (binding)). Conditions: 12.5 µM; protein concentration 2 µM.
In short: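 Compounds dissolved in DMSO were added to purified rice kinase domain constructs, which had been expressed in E. coli, for differential scanning fluorimetry. Each well held 19.5 μl of 2 μM kinase in 100 mM potassium phosphate pH 7.5, 150 mM NaCl, 10% glycerol and 5 × SYPRO Orange. Fluorescence was followed from 25°C to 95°C at a rate of 0.05°C/s. Shifts in Boltzmann-fitted melting temperature are triplicate means relative to DMSO-only protein.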

SMILES | thermal shift delta Tm
CN1CCN(c2nc(C3=C(c4c[nH]c5ccccc45)C(=O)NC3=O)c3ccccc3n2)CC1 [Sotrastaurin] | 0.76 °C
Cc1ccc(-n2nc(C(C)(C)C)cc2NC(=O)NCc2cc(F)ccc2Oc2ccc3c(cnn3CCO)c2)cc1 [Pexmetinib (ARRY-614)] | 0.83 °C
Cc1cc(F)c(Nc2ncnc3cc(OCc4ccccc4)ccc23)cc1O | 2.58 °C
C[C@@H]1COC(Nc2ccc3ncnc(Nc4ccc(OCc5nccs5)c(Cl)c4)c3c2)=N1 [Varlitinib] | 1.53 °C
CCCCNc1ncc2c(-c3ccc(CN4CCN(C)CC4)cc3)cn([C@H]3CC[C@H](O)CC3)c2n1 | 0.56 °C
CCC(=O)Nc1cccc(Oc2nc(Nc3ccc(N4CCN(C)CC4)cc3OC)ncc2Cl)c1 | 1.14 °C
CC(C)(CCCCCC(O)CCCCCC(C)(C)C(=O)O)C(=O)O | 0.87 °C
Cc1c(Cn2c(C)nc3c(C(=O)O)cc(N4CCOCC4)cc32)cccc1C(F)(F)F | 0.4 °C
Cc1ccc(-n2nc(C(C)(C)C)cc2NC(=O)Nc2ccc(OCCN3CCOCC3)c3ccccc23)cc1 [Doramapimod (BIRB 796)] | 0.98 °C
O=S(=O)(NCCNC/C=C/c1ccc(Br)cc1)c1cccc2cnccc12 | 0.98 °C
CN1CCN(c2ccc(-c3ccncc3-c3cc(F)c(O)c(F)c3)cc2)CC1 | 0.66 °C
C=CC(=O)N[C@H]1CCOC[C@H]1Nc1ncc2cc(-c3c(Cl)c(OC)cc(OC)c3Cl)ccc2n1 | -0.29 °C
Cc1cc(Nc2cc(N)ncn2)c(=O)n2c1C(=O)NC21CCCCC1 | -0.25 °C
O=C1NC(=O)C(c2ccccc2[N+](=O)[O-])=C1Nc1ccc(O)c(Cl)c1 | 1.88 °C
Cc1ccccc1CN1C2=NCCN2C(=O)C2=C1CCN(Cc1ccccc1)C2 [TIC10 Analogue] | 1.04 °C
CCNC(=O)Nc1ccc(-c2nc3c(c(N4CCOC[C@@H]4C)n2)CCN(C2COC2)C3)cc1 | 0.42 °C
CC[C@@H]1C(=O)N(C)c2cnc(Nc3ccc(C(=O)NC4CCN(C)CC4)cc3OC)nc2N1C1CCCC1 | 0.69 °C
Nc1nc(N)c2nc(-c3cccc(O)c3)c(-c3cccc(O)c3)nc2n1 | 1.27 °C
CCc1cnn2c(NCc3ccc[n+]([O-])c3)cc(N3CCCC[C@H]3CCO)nc12 | 0.78 °C
COc1ccc(CC(=O)Nc2nc3c(s2)CCc2ccccc2-3)cc1OC | 0.11 °C
CCn1c(N)c(C(=O)NC)c(=O)c2ccc(C#CC(C)(O)COC)nc21 (centres undefined) | 1.1 °C
Oc1c(F)cc(-c2cnccc2-c2ccc(N3CCOCC3)cc2)cc1F | 0.34 °C
CCN(CC)CCNC(=O)c1c(C)[nH]c(/C=C2\C(=O)Nc3ccc(F)cc32)c1C [Sunitinib] | 0.91 °C
CC(C)(C#N)c1ccc(N2C(=O)OCc3cnc4ccc(-c5cnc6ccccc6c5)cc4c32)cc1 | 1.49 °C
